Screening data deposited in PubChem BioAssay by The Scripps Research Institute Molecular Screening Center.
Hits are enriched below; roughly 4.1% of the tested compounds scored in any of these assays.
DAX1 inh-1: blocks DAX1 repression of SF-1 activated StAR promoter | HEK293T StAR-luciferase reporter, SF-1/DAX-1 repression relief | inhibition, % at 6.8 µM | 370,000 tested, 1.1% active;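 active = inhibition above the mean over all tested compounds plus 3 SD, cut at about 3.6% in these data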;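 note: 0% = DAX-1 cells with DMSO and 100% = cells lacking DAX-1 with DMSO; higher inhibition means more luminescence from relief of DAX-1 repression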
hcDAF-12 act: H. contortus DAF-12 activation, primary screen | activation, % at 6.8 µM | AID 652067 | 370,000 tested, 1.4% active | HEK293 hcDAF-12 lit1-tk-luc reporter, luminescence; 0% DMSO, 100% Δ7-dafachronic acid;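 active = activation above the mean of all tested compounds plus 3 SD, cut at about 5.5% in these data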;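 note: 100% = response to 3 µM Δ7-dafachronic acid high control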
DAX1 inh-2: inhibitors of human orphan nuclear receptor DAX1 (NR0B1); 340,000 tested, 0.99% active; P51843; AID 504766; inhibition, % at 6.75 µM; HEK293 Gal4-DAX1 luciferase reporter, luminescence;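 active = inhibition above the mean over all tested compounds plus 3 SD, cut at about 4.2% in these data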;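 note: 0% = DAX1-transfected cells with DMSO and 100% = empty-vector control cells with DMSO; inhibition shows as a rise in luminescence from relieved DAX1 repression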
ssDAF-12 act: S. stercoralis DAF-12 activation, primary screen; HEK293 ssDAF-12/GRIP1 lit1-tk-luc reporter, luminescence; % of 3 µM dafachronic acid response; activation, % at 6.8 µM; 370,000 tested, 1% active;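 active = activation above the mean over all tested compounds plus 3 SD, cut at about 0.9% in these data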;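 note: 0% = DMSO-only wells and 100% = 3 µM delta7-dafachronic acid wells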
hgDAF-12 ag: hgDAF-12 agonism, primary luciferase screen; AID 687014; 370,000 tested, 1.8% active; activation, % at 6.8 µM; HEK293 GAL4-hgDAF12 UAS-luciferase reporter, agonist luminescence; normalized to butyrate control;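 active = activation above a cutoff set at the mean of all screened compounds plus 3 SD, cut at about 10% in these data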;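 note: 0% = DMSO wells and 100% = sodium butyrate wells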
hgDAF12 ag: hgDAF-12 agonism, confirmation assay | shares compounds with hgDAF-12 ag | HEK293 GAL4-hgDAF12 luciferase reporter, agonist mode; percent of butyrate response | activation, % at 6.8 µM | 3,300 tested, 80% active;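 active = mean activation over triplicate wells above the hit cutoff derived from the earlier primary screen, cut at about 11% in these data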;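 note: 0% = DMSO low control and 100% = 2 mM sodium butyrate high control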
LXRb DAF12 ctr: activates human LXR-beta, counter-screen for DAF-12 agonists; shares compounds with hgDAF-12 ag; HEK293 Gal4-LXR luciferase reporter, 24 h; activation, % at 6.8 µM; 3,300 tested, under 10 active; AID 743051;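 active = mean activation of the triplicate above a set limit carried over from the primary screen, none filed active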
Target sequence (P55055 whole entry, looked up, the tested form may be a part): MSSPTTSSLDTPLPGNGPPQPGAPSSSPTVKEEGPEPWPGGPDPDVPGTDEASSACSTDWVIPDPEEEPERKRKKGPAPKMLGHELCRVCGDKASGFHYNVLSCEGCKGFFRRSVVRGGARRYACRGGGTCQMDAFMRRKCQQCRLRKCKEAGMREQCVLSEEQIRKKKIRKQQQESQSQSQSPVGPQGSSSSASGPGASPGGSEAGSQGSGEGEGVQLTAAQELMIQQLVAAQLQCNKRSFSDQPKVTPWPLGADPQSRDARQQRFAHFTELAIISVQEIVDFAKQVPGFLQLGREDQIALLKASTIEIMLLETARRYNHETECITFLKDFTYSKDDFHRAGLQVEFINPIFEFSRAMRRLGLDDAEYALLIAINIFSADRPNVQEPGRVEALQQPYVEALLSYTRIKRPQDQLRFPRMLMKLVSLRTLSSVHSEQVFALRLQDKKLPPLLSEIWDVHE
Active calls of the source: *.

Screening Cn1c(C(=O)c2ccccc2)nc2ccccc21 returned DAX1 inh-1 0, hcDAF-12 act 3, DAX1 inh-2 2, ssDAF-12 act -1 and hgDAF-12 ag 2.
Screening CCCc1cc(C(=O)NCc2ccccc2)no1 returned DAX1 inh-1 2, hcDAF-12 act 2, DAX1 inh-2 1, ssDAF-12 act 0 and hgDAF-12 ag 5.
`CSc1ncccc1C(=O)Nc1cc(C)ccn1` gave DAX1 inh-1 0, hcDAF-12 act 0, DAX1 inh-2 0, ssDAF-12 act -1 and hgDAF-12 ag -1.
For COc1ccc(-c2cn3c(C)c(C(=O)NC(C)(C)C)sc3n2)cc1 the results were DAX1 inh-1 3, hcDAF-12 act 6.0*, DAX1 inh-2 2, ssDAF-12 act 1, hgDAF-12 ag 18*, hgDAF12 ag 12* and LXRb DAF12 ctr 0.
Screening CCC(=O)Nc1cccc(NC(=S)NC(=O)c2ccc(C)cc2)c1 returned DAX1 inh-1 3.8*, hcDAF-12 act 3, DAX1 inh-2 4.8*, ssDAF-12 act -1, hgDAF-12 ag 14*, hgDAF12 ag 16* and LXRb DAF12 ctr 1.
O=C(/C=C/c1ccc(Br)cc1)NC(=O)c1ccccc1O was read as DAX1 inh-1 3, hcDAF-12 act 5, DAX1 inh-2 0, ssDAF-12 act 0, hgDAF-12 ag 13*, hgDAF12 ag 12* and LXRb DAF12 ctr 1.
Screening COc1ccc2nc(NCc3ccccc3)[nH]c2c1 returned DAX1 inh-1 -1, hcDAF-12 act 2, DAX1 inh-2 2, ssDAF-12 act -2 and hgDAF-12 ag 7.
For Nc1c(OS(=O)(=O)c2ccccc2)cccc1OS(=O)(=O)c1ccccc1 the results were DAX1 inh-1 4, hcDAF-12 act 1, DAX1 inh-2 3, ssDAF-12 act 0, hgDAF-12 ag 18*, hgDAF12 ag 14* and LXRb DAF12 ctr 1.
`Nc1cc(Cl)ccc1Oc1ccc2ccccc2c1` gave DAX1 inh-1 2, hcDAF-12 act 4, DAX1 inh-2 1, ssDAF-12 act 1, hgDAF-12 ag 22*, hgDAF12 ag 8 and LXRb DAF12 ctr 0.
`COc1ccc(NC(=O)CSC2CCCCC2)cc1` gave DAX1 inh-1 1, hcDAF-12 act 4, DAX1 inh-2 3, ssDAF-12 act 0, hgDAF-12 ag 23*, hgDAF12 ag 15* and LXRb DAF12 ctr 0.
For CN1CC(=O)N2Cc3[nH]c4ccccc4c3C[C@H]2C1=O the results were DAX1 inh-1 0, hcDAF-12 act -2, DAX1 inh-2 0, ssDAF-12 act -1 and hgDAF-12 ag 1.
For c1ccc2c(c1)NC1(CCCCCC1)n1c-2nc2ccccc21 the results were DAX1 inh-1 2, hcDAF-12 act 3, DAX1 inh-2 1, ssDAF-12 act -1 and hgDAF-12 ag 10.
Screening Cc1ccc(NC(=O)c2cc(-c3cccc(O)c3)on2)cc1C returned DAX1 inh-1 3, hcDAF-12 act 1, DAX1 inh-2 2, ssDAF-12 act 1.0*, hgDAF-12 ag 14*, hgDAF12 ag 14* and LXRb DAF12 ctr 0.
`O=C(c1ccc(-c2cccc(Cl)c2Cl)o1)N1CCOCC1` gave DAX1 inh-1 4.0*, hcDAF-12 act 4, DAX1 inh-2 2, ssDAF-12 act 0, hgDAF-12 ag 17*, hgDAF12 ag 16* and LXRb DAF12 ctr 1.
`CC/C(=N\Nc1nncc2ccccc12)c1ccc(F)cc1` gave DAX1 inh-1 1, hcDAF-12 act 4, DAX1 inh-2 0, ssDAF-12 act 0, hgDAF-12 ag 16*, hgDAF12 ag 16* and LXRb DAF12 ctr 1.
For CCCCNc1ncnc2c1cnn2-c1ccc(Cl)cc1 the results were DAX1 inh-1 1, hcDAF-12 act 1, DAX1 inh-2 -1, ssDAF-12 act 0, hgDAF-12 ag 16*, hgDAF12 ag 24* and LXRb DAF12 ctr 1.
For Nc1nc2ccccc2n1C(=O)CCc1ccccc1 the results were DAX1 inh-1 1, hcDAF-12 act 4, DAX1 inh-2 5.0*, ssDAF-12 act 0, hgDAF-12 ag 14*, hgDAF12 ag 18* and LXRb DAF12 ctr 1.
For O=C(Nc1ccccn1)C1CCN(C(=O)c2ccc(Cl)cc2)CC1 the results were DAX1 inh-1 -1, hcDAF-12 act 1, DAX1 inh-2 0, ssDAF-12 act -1 and hgDAF-12 ag 1.
Screening O=C(NNC(=O)C1CC=CCC1C(=O)O)c1cccs1 (stereo unspecified) returned DAX1 inh-1 2, hcDAF-12 act 3, DAX1 inh-2 0, ssDAF-12 act 0, hgDAF-12 ag 17*, hgDAF12 ag 3 and LXRb DAF12 ctr 0.
`CNc1nc(-c2ccc3c(c2)CCN3C(=O)c2ccccc2C)cs1` gave DAX1 inh-1 1, hcDAF-12 act 1, DAX1 inh-2 1, ssDAF-12 act 0, hgDAF-12 ag 21*, hgDAF12 ag 15* and LXRb DAF12 ctr 0.
`O=C(OCC(=O)N1CCOCC1)c1ccccc1Br` gave DAX1 inh-1 0, hcDAF-12 act 0, DAX1 inh-2 1, ssDAF-12 act 0 and hgDAF-12 ag 1.
`COc1ccccc1CNC(=O)N1CCC(c2nc3ccc(Cl)cc3[nH]2)CC1` gave DAX1 inh-1 -2, hcDAF-12 act -3, ssDAF-12 act -1 and hgDAF-12 ag -2.
`O=C1CN(CCN2CC(=O)N(Cc3ccccc3)C(=O)C2)CC(=O)N1Cc1ccccc1` gave DAX1 inh-1 0, hcDAF-12 act -1, DAX1 inh-2 2, ssDAF-12 act -1 and hgDAF-12 ag 2.
CCOC(=O)c1ccc2nc(NC(C)=O)sc2c1 was read as DAX1 inh-1 2, hcDAF-12 act 2, DAX1 inh-2 2, ssDAF-12 act -1, hgDAF-12 ag 14*, hgDAF12 ag 13* and LXRb DAF12 ctr 1.
`CCOP(=O)(OCC)C(C#N)=C1SCN(c2ccccc2)CS1` gave DAX1 inh-1 0, hcDAF-12 act -1, DAX1 inh-2 2, ssDAF-12 act -1 and hgDAF-12 ag 2.
Screening O=C(CSc1nnc(NC(=O)c2c(F)cccc2F)s1)NCc1ccccc1 returned DAX1 inh-1 0, hcDAF-12 act 0, DAX1 inh-2 0, ssDAF-12 act -1 and hgDAF-12 ag -1.
For CCCNC(=O)C1(C)CCN(Cc2ccc(C(=O)OCC)cc2)C1 (stereo unspecified) the results were DAX1 inh-1 -1, hcDAF-12 act 0, ssDAF-12 act -2 and hgDAF-12 ag -2.
